Structures are written as SMILES. Records with an inconclusive call do not appear. Active and inactive are the calls of the source. Unless noted, calls follow the shape of the dose curve; as a rule, active = well fitted curve in the direction sought with a large enough effect in the repeat runs; inconclusive = weak or mixed curves; inactive = no such curve, though single readings can be large; an effect the other way counts as inactive or inconclusive.

A short description of test [1]: qHTS assay to identify aromatase inhibitors - cell viability counter screen (AID 743084).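 Also: cells stimulated with testosterone during compound exposure; nearly all actives have a fitted effect of over 55% in size.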
Test [2] deals with Aryl hydrocarbon receptor (Homo sapiens) (UniProt P35869). In words: qHTS assay to identify small molecule that activate the aryl hydrocarbon receptor (AhR) signaling pathway (AID 743085).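 Also: HG2L7.5c1 human HepG2 liver cells with stably integrated DRE-driven firefly reporter; series mostly up to about 70 µM; nearly all actives have a fitted effect of over 15% in size.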 The essentials:
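HepG2 cells (HG2L7.5c1) stably carrying a firefly luciferase reporter driven by 20 dioxin responsive elements were exposed to compound for 24 h at 37C after a 5 h settling period; luminescence rise (ONE-Glo) indicated activation.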

Test [3] can be described thus: qHTS assay to identify small molecule that activate the aryl hydrocarbon receptor (AhR) signaling pathway - cell viability counter screen (AID 743086).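 Also: HepG2 liver cells carrying the AhR DRE luciferase reporter; series mostly up to about 70 µM; nearly all actives have a fitted effect of over 45% in size.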 In a few lines:
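HepG2-AhR-luc (HG2L7.5c1) cells, 4000/well, treated 24 h at 37 C with compound; viability measured as CellTiter-Fluor fluorescence after 30 min in the same wells as the luciferase read.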

The target in test [4] is Peroxisome proliferator-activated receptor gamma (Homo sapiens) (UniProt P37231). In words: qHTS assay to identify small molecule agonists of the peroxisome proliferator-activated receptor gamma (PPARg) signaling pathway (AID 743094; active = well fitted activation curve with a large enough effect in the signal ratio in the repeat runs, not every such curve was filed as active; the % refers to the signal ratio). The essentials:
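Agonist activity was taken from a beta-lactamase reporter (FRET substrate, 1 h at room temperature) in HEK293H cells carrying a PPARg UAS-bla construct. Compounds in DMSO were incubated 17 h at 37C after a 5 h cell pre-incubation.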

The nature of test [5]: qHTS assay to identify small molecule antagonists of the peroxisome proliferator-activated receptor gamma (PPARg) signaling pathway - cell viability counter screen (AID 743194). Also: nearly all actives have a fitted effect of over 55% in size. In a few lines:
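Cytotoxicity counter screen in PPARg-bla HEK293H cells, same wells as reporter assay. Compounds plus 50 nM rosiglitazone (final) for 17 h at 37 C, then viability read by CellTiter-Glo luminescence.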

The nature of test [6]: qHTS assay for small molecule agonists of the antioxidant response element (ARE) signaling pathway (AID 743202; active = well fitted activation curve with a large enough effect in the signal ratio in the repeat runs, not every such curve was filed as active; the % refers to the signal ratio; also: potency is read from the fitted curve at half-maximal effect). The essentials:
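HepG2 ARE-bla reporter line, 2,000 cells/well; 5 h preincubation 37 C/5% CO2; compound (DMSO) 16 h 37 C; B/G FRET substrate 2 h RT; fluorescence intensity.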

A short description of test [7]: qHTS assay for small molecule agonists of the antioxidant response element (ARE) signaling pathway - cell viability counter screen (AID 743203; calls by dose curve; also: nearly all actives have a fitted effect of over 55% in size). In a few lines:
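Viability counter screen: CellTiter-Glo luminescence, read after 30 min at room temperature, in ARE-bla HepG2 wells. Compound exposure lasted 16 h at 37C/5% CO2, following a 5 h pre-incubation of the cells after plating.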

The nature of test [8]: qHTS assay for small molecule activators of the heat shock response signaling pathway - cell viability counter screen (AID 743209). Also: nearly all actives have a fitted effect of over 50% in size. In a few lines:
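Cytotoxicity counter screen run in the same wells as the heat-shock bla reporter assay: HeLa HSE-bla cells, 5 h compound exposure at 37 C, viability read by CellTiter-Glo luminescence.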

Test [9] is described as follows: qHTS assay to identify small molecule agonists of the peroxisome proliferator-activated receptor delta (PPARd) signaling pathway - cell viability counter screen (AID 743211). Also: nearly all actives have a fitted effect of over 55% in size. In a few lines:
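PPARd-bla HEK293H cells (UAS-beta-lactamase reporter) were treated with compounds for 17 h at 37 C. Viability was then read in the same wells by CellTiter-Glo luminescence after 30 min at room temperature.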

Test [10] is described as follows: qHTS assay to identify small molecule antagonists of the peroxisome proliferator-activated receptor delta (PPARd) signaling pathway - cell viability counter screen (AID 743213). Also: nearly all actives have a fitted effect of over 50% in size. In a few lines:
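Same-well viability: cells pre-incubated 5 h, dosed with compound plus 300 nM L165041, kept 17 h at 37 C, FRET substrate 2 h RT, then CellTiter-Glo 30 min RT and luminescence.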

For test [11], the target named is Bile acid receptor (Homo sapiens) (UniProt Q96RI1). In words: qHTS assay to identify small molecule antagonists of the farnesoid-X-receptor (FXR) signaling pathway (AID 743217; active = well fitted inhibition curve with a large enough effect in the signal ratio in the repeat runs, not every such curve was filed as active; the % refers to the signal ratio). The essentials: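 Antagonist mode: chenodeoxycholic acid at 50 uM final stimulates a UAS-driven beta-lactamase reporter in HEK 293T FXR-bla cells during 16 h, 37C compound exposure. Read-out is FRET substrate fluorescence after 2 h at room temperature.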

The target is the same in test [12]. In words: qHTS assay to identify small molecule agonists of the farnesoid-X-receptor (FXR) signaling pathway (AID 743220; active = well fitted activation curve with a large enough effect in the signal ratio in the repeat runs, not every such curve was filed as active; the % refers to the signal ratio). In a few lines:
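FXR-UAS-bla HEK 293T cells carrying a UAS-driven beta-lactamase reporter were plated for 5 h at 37C/5% CO2, then exposed to DMSO-dissolved Tox21 10K compounds for 16 h at 37C. A LiveBLAzer B/G FRET substrate was loaded for 2 h at room temperature before fluorescence reading.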

Test [13] is described as follows: qHTS assay to identify small molecule antagonists of the farnesoid-X-receptor (FXR) signaling pathway - cell viability counter screen (AID 743221; active = well fitted cell-killing curve with a large enough effect in the repeat runs, not every such curve was filed as active; also: nearly all actives have a fitted effect of over 50% in size). In a few lines:
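FXR-UAS-bla HEK 293T cells were treated with test compounds plus chenodeoxycholic acid (50 uM final) for 16 h at 37 C. Cell viability in the same wells was then read as CellTiter-Glo luminescence after 30 min at room temperature.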

Test [14] deals with Vitamin D3 receptor (Homo sapiens) (UniProt P11473). In words: qHTS assay to identify small molecule agonists of the vitamin D receptor (VDR) signaling pathway (AID 743222; calls by dose curve). In a few lines: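 Agonist mode, beta-lactamase reporter: fluorescence from LiveBLAzer B/G FRET substrate (2 h, room temperature) read after 16 h compound treatment at 37 C of VDR-bla cells, which were pre-incubated 4 h after seeding.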

Test [15] has the same target. In words: qHTS assay to identify small molecule antagonists of the vitamin D receptor (VDR) signaling pathway (AID 743223; active = well fitted inhibition curve with a large enough effect in the signal ratio in the repeat runs, not every such curve was filed as active; the % refers to the signal ratio). The essentials:
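VDR-bla cells were plated, incubated 4 h at 37C, then given compound and 1alpha,25-dihydroxyvitamin D3 (3 nM final). After 16 h at 37C, LiveBLAzer B/G FRET substrate was added for 2 h at room temperature and fluorescence read.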

Test [16] in a line: qHTS assay for small molecule activators of the heat shock response signaling pathway (AID 743210; active = well fitted activation curve with a large enough effect in the signal ratio in the repeat runs, with a control signal flat, not every such curve was filed as active; the % refers to the signal ratio; also: series mostly up to about 63 µM). In a few lines: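 Beta-lactamase reporter read-out: FRET substrate fluorescence after 2.5 h at RT, following 5 h compound treatment at 37 C of HeLa cells carrying HSE-driven bla reporter; quantitative HTS format.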
Test [17] addresses Peroxisome proliferator-activated receptor delta (Homo sapiens) (UniProt Q03181). In words: qHTS assay to identify small molecule agonists of the peroxisome proliferator-activated receptor delta (PPARd) signaling pathway (AID 743212; calls by dose curve). In a few lines: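 Read-out: beta-lactamase FRET fluorescence after 2 h room-temperature incubation with LiveBLAzer B/G substrate. Cells were HEK293H carrying a UAS-bla reporter for PPARd, treated at 37 C with DMSO-dissolved compounds.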

The target is the same in test [18]. In words: qHTS assay to identify small molecule antagonists of the peroxisome proliferator-activated receptor delta (PPARd) signaling pathway (AID 743215; active = well fitted inhibition curve with a large enough effect in the signal ratio in the repeat runs, not every such curve was filed as active; the % refers to the signal ratio;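 also: cells stimulated with agonist L165041 at 300 nM final during compound exposure; series mostly up to about 62 µM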). The essentials:
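Agonist L165041 (300 nM final) added with compound to PPARd-bla HEK293H UAS-bla reporter cells; 17 h incubation at 37 C. Read-out: LiveBLAzer FRET substrate, 2 h at room temperature, fluorescence intensity.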

A short description of test [19]: qHTS assay to identify small molecule agonists of the farnesoid-X-receptor (FXR) signaling pathway - cell viability counter screen (AID 743218). Also: nearly all actives have a fitted effect of over 45% in size. The essentials: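 Viability counter screen in the same wells: CellTiter-Glo luminescence, 30 min room-temperature incubation, measured after the beta-lactamase read. Cells were GeneBLAzer FXR-UAS-bla HEK 293T, compound-treated 16 h at 37C.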

Test [20] deals with Peroxisome proliferator-activated receptor gamma (Homo sapiens) (UniProt P37231). In words: qHTS assay to identify small molecule antagonists of the peroxisome proliferator-activated receptor gamma (PPARg) signaling pathway (AID 743191; calls by dose curve; also: series mostly up to about 63 µM; nearly all actives have a fitted effect of over 30% in size). The essentials: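 GeneBLAzer PPARg UAS-bla HEK293H cells, 5 h post-plating, exposed to compounds 17 h at 37C. LiveBLAzer B/G FRET substrate added for 1 h at room temperature; beta-lactamase reporter read by fluorescence intensity.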
Chain of Peroxisome proliferator-activated receptor gamma (Homo sapiens) (P37231 whole entry, looked up): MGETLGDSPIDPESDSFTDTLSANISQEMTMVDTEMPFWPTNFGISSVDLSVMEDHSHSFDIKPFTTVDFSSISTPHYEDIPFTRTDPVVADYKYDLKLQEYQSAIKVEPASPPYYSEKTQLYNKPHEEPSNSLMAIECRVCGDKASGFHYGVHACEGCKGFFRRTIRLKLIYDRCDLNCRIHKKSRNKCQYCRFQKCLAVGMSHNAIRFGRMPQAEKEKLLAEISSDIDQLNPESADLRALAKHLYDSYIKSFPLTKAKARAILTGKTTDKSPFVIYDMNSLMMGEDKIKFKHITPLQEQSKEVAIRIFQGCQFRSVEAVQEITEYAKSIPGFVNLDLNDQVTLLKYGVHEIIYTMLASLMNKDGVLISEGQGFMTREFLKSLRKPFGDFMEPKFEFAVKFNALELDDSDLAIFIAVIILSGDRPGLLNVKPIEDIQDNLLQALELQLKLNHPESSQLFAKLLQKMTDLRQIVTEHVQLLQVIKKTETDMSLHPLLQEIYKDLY

Chain of Aryl hydrocarbon receptor (Homo sapiens) (P35869 whole entry, looked up): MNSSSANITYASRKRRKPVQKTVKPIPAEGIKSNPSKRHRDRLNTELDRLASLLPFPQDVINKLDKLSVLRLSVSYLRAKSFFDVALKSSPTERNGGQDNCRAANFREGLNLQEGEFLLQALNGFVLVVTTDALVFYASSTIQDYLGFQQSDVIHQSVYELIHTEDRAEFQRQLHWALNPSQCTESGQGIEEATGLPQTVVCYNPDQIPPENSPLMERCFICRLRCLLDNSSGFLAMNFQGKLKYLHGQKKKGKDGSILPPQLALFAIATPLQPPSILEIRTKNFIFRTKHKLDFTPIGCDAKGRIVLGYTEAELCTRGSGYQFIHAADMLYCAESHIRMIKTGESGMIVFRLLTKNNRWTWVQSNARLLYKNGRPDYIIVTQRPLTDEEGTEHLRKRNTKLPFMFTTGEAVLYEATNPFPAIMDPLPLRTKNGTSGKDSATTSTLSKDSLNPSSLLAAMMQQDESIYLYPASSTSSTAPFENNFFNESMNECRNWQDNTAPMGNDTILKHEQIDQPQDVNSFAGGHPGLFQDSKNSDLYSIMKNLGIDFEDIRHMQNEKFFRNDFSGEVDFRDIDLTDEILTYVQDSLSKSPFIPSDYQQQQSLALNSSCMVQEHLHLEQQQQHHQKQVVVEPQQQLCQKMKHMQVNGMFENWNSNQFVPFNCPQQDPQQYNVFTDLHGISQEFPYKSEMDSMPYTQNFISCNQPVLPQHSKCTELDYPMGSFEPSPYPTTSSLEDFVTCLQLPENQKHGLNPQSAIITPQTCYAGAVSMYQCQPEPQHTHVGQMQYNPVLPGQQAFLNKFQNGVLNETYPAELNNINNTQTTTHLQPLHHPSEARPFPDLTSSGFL
Chain of Peroxisome proliferator-activated receptor delta (Homo sapiens) (Q03181 whole entry, looked up): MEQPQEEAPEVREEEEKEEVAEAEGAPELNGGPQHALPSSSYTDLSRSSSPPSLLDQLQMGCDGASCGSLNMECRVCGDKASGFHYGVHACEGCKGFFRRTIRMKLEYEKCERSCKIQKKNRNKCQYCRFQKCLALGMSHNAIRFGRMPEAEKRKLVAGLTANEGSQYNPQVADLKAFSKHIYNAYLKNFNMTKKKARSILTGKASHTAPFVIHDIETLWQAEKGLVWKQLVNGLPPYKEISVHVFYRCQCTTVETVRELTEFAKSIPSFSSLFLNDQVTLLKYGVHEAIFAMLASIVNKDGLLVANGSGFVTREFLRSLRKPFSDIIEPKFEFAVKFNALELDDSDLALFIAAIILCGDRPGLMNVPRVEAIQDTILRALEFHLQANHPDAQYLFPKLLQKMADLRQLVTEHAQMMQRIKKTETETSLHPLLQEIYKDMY
Chain of Vitamin D3 receptor (Homo sapiens) (P11473 whole entry, looked up): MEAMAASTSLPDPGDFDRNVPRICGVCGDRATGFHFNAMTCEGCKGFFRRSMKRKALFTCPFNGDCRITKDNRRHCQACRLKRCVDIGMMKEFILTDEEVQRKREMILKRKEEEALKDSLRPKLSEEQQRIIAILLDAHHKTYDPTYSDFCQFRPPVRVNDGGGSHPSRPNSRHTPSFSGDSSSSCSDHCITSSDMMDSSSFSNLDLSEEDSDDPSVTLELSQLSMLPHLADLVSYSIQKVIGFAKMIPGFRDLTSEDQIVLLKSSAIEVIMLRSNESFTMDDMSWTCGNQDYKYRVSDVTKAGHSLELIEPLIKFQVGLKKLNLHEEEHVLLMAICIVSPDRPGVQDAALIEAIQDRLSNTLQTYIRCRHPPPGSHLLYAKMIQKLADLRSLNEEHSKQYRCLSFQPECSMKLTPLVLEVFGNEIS
Chain of Bile acid receptor (Homo sapiens) (Q96RI1 whole entry, looked up): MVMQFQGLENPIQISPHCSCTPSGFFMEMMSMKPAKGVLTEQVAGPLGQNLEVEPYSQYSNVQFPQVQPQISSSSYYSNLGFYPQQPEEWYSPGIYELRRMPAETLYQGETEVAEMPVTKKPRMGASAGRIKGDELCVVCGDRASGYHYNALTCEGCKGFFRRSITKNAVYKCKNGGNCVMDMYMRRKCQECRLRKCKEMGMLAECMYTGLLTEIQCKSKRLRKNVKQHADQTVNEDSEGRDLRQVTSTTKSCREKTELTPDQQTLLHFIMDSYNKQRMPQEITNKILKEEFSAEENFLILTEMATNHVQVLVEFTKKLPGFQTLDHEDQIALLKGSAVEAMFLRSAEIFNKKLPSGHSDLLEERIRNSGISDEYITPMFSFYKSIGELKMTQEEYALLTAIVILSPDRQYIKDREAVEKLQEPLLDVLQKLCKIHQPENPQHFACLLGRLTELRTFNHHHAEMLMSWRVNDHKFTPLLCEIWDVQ

In the case of `CC(C)=CCC/C(C)=C/CO`, the Potency result in test [1], in test [2], in test [3], in test [4], in [5] and in test [6] was “inactive” throughout. In addition, the Potency entry in test [7], in [9], in test [10], in test [11] and in [15] was “inactive” in each case. The molecule was classed as inactive in [8], in test [12], in [13] and in [14].
For the molecule `CCCCCCCCCCCCCCCCCC(=O)OCC(O)CO` (centres undefined), the Potency result in test [1], in test [2], in test [3], in test [5], in test [6] and in [7] was “inactive” in each case. In addition, the Potency entry in test [9], in [10], in test [11] and in test [15] was “inactive” in each case. For the same molecule, the call in test [8], in [16], in [17], in test [18], in [12] and in [13] was inactive. The molecule was classed as inactive in test [14].
`C=CCOC(=O)CC(C)C`: the Potency entry in [1], in test [2], in test [3], in test [5], in test [6] and in test [7] was “inactive” in each case. Besides, the Potency entry in [9], in test [10], in test [11], in [19] and in test [15] was “inactive” each time. In addition, the outcome in test [8], in [16], in test [17], in [18], in test [12] and in [13] was inactive. Moreover, the molecule was called inactive in test [14].
As for `C#C[C@]1(O)CC[C@H]2[C@@H]3CCC4=CC(=O)CC[C@@H]4[C@H]3CC[C@@]21CC`, the Potency result in test [1], in [2], in test [3], in test [4], in test [5] and in [7] was “inactive” each time. The Potency entry in [9], in [10], in test [19] and in test [15] was “inactive” each time. Further, the Potency in test [6] is 48.6 µM (active). Also, the result in test [8], in test [17], in [18], in [13] and in test [14] was inactive.
For `CC(C)Cc1ccc(C(C)C(=O)O)cc1` (centres undefined), the Potency result in test [1], in [2], in test [3], in [20], in [5] and in [6] was “inactive” in each case. Moreover, the Potency entry in test [7], in test [9], in [10] and in test [19] was “inactive” in each case. Also, the call in test [8], in test [16], in test [17], in [18] and in [13] was inactive.
With `CCCCOC(=O)CCCCCCCCC(=O)OCCCC`, the Potency result in test [1], in [2], in test [3], in test [20], in [5] and in test [6] was “inactive” in each case. The Potency result in test [7], in test [9], in test [10], in test [19] and in test [15] was “inactive” each time. Also, the call in test [8], in [16], in test [13] and in test [14] was inactive.
For the molecule `Cn1cnc2c1c(=O)[nH]c(=O)n2C`, the Potency result in test [1], in test [2], in test [3], in [5], in test [6] and in test [7] was “inactive” throughout. Further, the Potency result in test [9], in test [10], in test [11], in test [19] and in test [15] was “inactive” throughout. Besides, the result in test [8], in test [16], in [17], in [18], in test [12] and in [13] was inactive. In addition, the molecule was called inactive in test [14].

Values taken from PubChem BioAssay (Tox21).
